HP1b binding inh: HP1-beta chromodomain-methylated histone interaction inhibition; Potency, µM (highest dose often 114 µM), usual class: inhibitors; 390,000 tested, 0.56% active; AlphaScreen HP1-beta / biotin-H3K9me3 peptide binding; P83916; AID 540317; further: nearly all actives have a fitted effect of over 70% in size
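AlphaScreen: HP1-beta (50 nM) preformed 30 min with biotin-H3(1-18)K9me3 peptide (50 nM) in PBS pH 7.4, 0.01% Tween-20. Compound added for 30 min at RT, then streptavidin donor/nickel chelate acceptor beads (10 ug/mL) for 30 min.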
L3MBTL1 inh: L3MBTL1 (human) inhibition; AlphaScreen L3MBTL1–H3K9me1 peptide binding; 230,000 tested, 0.66% active; Potency, µM (titrated, usually from 57.1 µM), actives largely listed as inhibitors; Q9Y468; AID 485360; further: nearly all actives have a fitted effect of over 60% in size
Target sequence (Q9Y468 whole entry, looked up): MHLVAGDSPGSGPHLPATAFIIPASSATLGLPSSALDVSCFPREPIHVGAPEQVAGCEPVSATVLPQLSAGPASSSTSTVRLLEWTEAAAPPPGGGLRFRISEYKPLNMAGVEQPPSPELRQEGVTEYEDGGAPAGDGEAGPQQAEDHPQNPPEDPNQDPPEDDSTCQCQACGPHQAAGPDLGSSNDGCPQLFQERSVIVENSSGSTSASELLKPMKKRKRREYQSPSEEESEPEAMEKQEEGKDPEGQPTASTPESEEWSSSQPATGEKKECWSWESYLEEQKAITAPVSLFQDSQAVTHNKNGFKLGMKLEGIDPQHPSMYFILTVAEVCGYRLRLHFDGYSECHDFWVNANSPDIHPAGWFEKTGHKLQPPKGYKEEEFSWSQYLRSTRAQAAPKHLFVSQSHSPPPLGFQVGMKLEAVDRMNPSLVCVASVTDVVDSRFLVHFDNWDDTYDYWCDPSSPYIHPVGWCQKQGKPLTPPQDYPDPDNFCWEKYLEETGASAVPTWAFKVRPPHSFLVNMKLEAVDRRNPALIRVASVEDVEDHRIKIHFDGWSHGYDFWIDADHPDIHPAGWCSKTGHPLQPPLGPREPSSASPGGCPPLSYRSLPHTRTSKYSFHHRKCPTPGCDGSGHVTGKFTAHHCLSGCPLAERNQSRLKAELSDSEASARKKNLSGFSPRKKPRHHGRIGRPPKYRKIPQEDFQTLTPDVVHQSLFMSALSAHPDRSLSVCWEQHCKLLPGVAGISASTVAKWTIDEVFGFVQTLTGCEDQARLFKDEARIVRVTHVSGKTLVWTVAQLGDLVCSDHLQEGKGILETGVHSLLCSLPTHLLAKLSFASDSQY
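AlphaScreen assay: L3MBTL1 (50 nM final) was preincubated 30 min at room temperature with biotinylated H3(1-15)K9me1 peptide (75 nM final), then 30 min with library compounds; streptavidin donor and nickel chelate acceptor beads (10 ug/mL final) added, 30 min dark.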
G9a inh: blocks human histone lysine methyltransferase G9a; Q96KQ7; G9a H3K9 monomethylation, AlphaScreen, 2 h; Potency, µM (titrated, usually from 102 µM), actives largely listed as inhibitors; 350,000 tested, 8.8% active; AID 504332; further: nearly all actives have a fitted effect of over 75% in size
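Enzyme 20 nM + cpd, 15 min RT; add b-H3K9 pep 500 nM / SAM 20 uM; 2 h RT; anti-H3K9me1 Ab 0.5 ug/mL + SA donor / anti-rabbit acceptor beads 20 ug/mL each, 10 min; AlphaScreen read.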
BAZ2B inh: inhibitors of human BAZ2B bromodomain; Q9UIF8; AlphaScreen BAZ2B-H3K14Ac peptide displacement; Potency, µM (series often up to 114 µM), most hits filed as inhibitors; 360,000 tested, 4.4% active; AID 504333; further: nearly all actives have a fitted effect of over 60% in size
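Inhibition is scored as reduced AlphaScreen emission. The BAZ2B/b-H3(5-23)K14Ac complex (50 nM each) in PBS pH 7.4, 0.01% Tween-20 meets compound (up to 110 uM) for 30 min at RT before bead addition.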
JMJD2A Tudor inh: JMJD2A Tudor domain (human) inhibition; 390,000 tested, 4.4% active; AID 504339; AlphaScreen JMJD2A-Tudor / H3K4me3 peptide binding; O75164; Potency, µM (series often up to 114 µM), most hits filed as inhibitors; further: nearly all actives have a fitted effect of over 50% in size
Numbers stand for hits; i = inactive; ? = inconclusive; nt = not tested or not shown; [ ] = another dose, or the depositor's remark. Most compounds without a hit are left out; they make up all but 11% or so of the library. The call rests on the fitted dose curve; in most records, active means well fitted inhibition curve with a large enough effect; inconclusive means small, poorly fitted or top-dose-only effect; inactive means no such curve, though single readings can be large or run the other way.

SMILES	HP1b binding inh	L3MBTL1 inh	G9a inh	BAZ2B inh	JMJD2A Tudor inh
Cc1ccccc1SC1CCN(Cc2nc(C3CC3)no2)CC1	i	i	i	i	i
CCOC(=O)c1[nH]c(C)c(CCC(=O)Nc2ccccc2OCC)c1C	i	nt	i	i	i
COc1cccc(CNC(=O)c2ccc(N3CCOCC3)c([N+](=O)[O-])c2)c1	i	nt	i	i	i
O=C(NCc1ccncc1)C1=NN(c2ccccc2)C(=O)CC1	i	i	25.1µM	i	i
CCOC(=O)c1c(C)n(S(=O)(=O)c2ccc(C)cc2)c2ccc(O)c(C(=O)O)c12	i	nt	i	i	i
C/C(O)=C(/C#N)c1nc2ccccc2[nH]1	i	i	10µM	?	i
O=C(c1ccccc1)N1CCN(C2CCCCCC2)CC1	?	nt	?	56µM	3.2µM
CCOC(=O)c1c(NC(=O)c2cc(-c3ccc(OC)c(OC)c3)on2)sc2c1CCCC2	i	nt	3.98µM	i	i
CCOC(=O)C1CCN(C(=O)Nc2ccc(OCc3ccccc3)cc2)CC1	i	i	i	i	i
COc1ccc(NC(=S)N(C(C)C)C2CCN(C(C)C)CC2)cc1Cl	nt	nt	45µM	i	nt
CCOC(=O)c1cccc(NC(=O)CCC(=O)N2CC(C)Oc3ccc(C)cc32)c1 (centres undefined)	i	nt	i	i	i
COc1ccc2oc(=O)c(C(=O)Nc3ccccc3C)cc2c1	i	i[2.29 µM]	i[0.501 µM]	50µM	i
Cc1ccnc(NC(=O)c2ccccc2[N+](=O)[O-])c1	?	i	10µM	i	i
Oc1ccc(/C=N/N(Cc2ccccc2)c2ccccc2)c(O)c1O	?	nt	28µM	28µM	56µM
O=C(Cc1ccccc1)N/N=C/c1cc(Br)cc(Br)c1O	i	nt	i[2.33 µM]	i	i
CC(C)/C(=N\NS(=O)(=O)c1ccc(Br)cc1)c1cccs1	i	i	?	i	50µM
CCOc1cc2c(cc1/C=C/c1noc(C)c1[N+](=O)[O-])OC(C)C2 (centres undefined)	i	nt	45µM	i	i
CN(CCCOc1ccccc1F)Cc1ccccc1	?	?	7.9µM	56µM	20µM
CC(=O)N1CCn2c3c(c(=O)c4cc(C)ccc42)CCC31 (centres undefined)	i	nt	?	i	i
COc1ccc(OC)c(-n2c(-c3cnccn3)n[nH]c2=S)c1	i	nt	10µM	?	i
O=C(CSc1cn(CC(=O)N2CCCCC2)c2ccccc12)NCc1ccc(F)cc1	i	nt	i	?	i
CC(c1nc2ccccc2n1Cc1ccccc1)N1CCCCC1 (centres undefined)	i	nt	i	i	i
CCCn1nnnc1NCc1ccccc1OCC	i	?	35.5µM	i	i
Cc1cc(C)c(C)c(OCCN2CCOCC2)c1	i	nt	79µM	i	i
COc1cc(CNCCc2c[nH]c3ccccc23)ccc1OCc1ccc(F)cc1	?	nt	?	50µM	?
SMILES	HP1b binding inh	L3MBTL1 inh	G9a inh	BAZ2B inh	JMJD2A Tudor inh
COc1ccc(C2NC(=S)NC3=C2CCc2cc(OC)ccc23)cc1 (centres undefined)	i	i	40µM	?	?
COc1cc(CN(C)CCc2ccccn2)cc(OC)c1OC	?	i	?	20µM	7.9µM
CCn1c(=O)c([N+](=O)[O-])c(N2CCSCC2)c2ccccc21	i	i	nt	?	i
COc1cc(N2C(=O)C=CC2=O)c(OC)cc1Cl	10µM	i	2.5µM	i	10µM
Cc1ccc2cc(CN(CCO)Cc3nnnn3Cc3ccc(F)cc3)c(=O)[nH]c2c1	i	i	32µM	i	i
CN1CCN(/N=C/c2ccc(N(c3ccccc3)c3ccccc3)cc2)CC1	i	i	i[12.7 µM]	35.5µM	17.8µM
O/N=C1\CCC\C1=C/c1ccco1	i	i	56µM	?	i
O=C(C1=NN[C@@H]2C(=O)N(c3cccc(C(F)(F)F)c3)C(=O)[C@H]12)c1cnccn1	i	i	39.8µM	i	?
Cc1oc(C)c2c(=O)cc(-c3ccc4c(c3)OCO4)cc(OC(=O)c3ccccc3Cl)c12	i	nt	?	45µM	63µM
O=C(NC(=S)NCCc1ccccc1)c1cccc(Cl)c1	i	nt	i	i	i
COc1ccc(-c2onc(C)c2C)cc1S(=O)(=O)NCc1ccc(C)o1	i	nt	i	?	i
Cc1c(NC(=O)Nc2ccc(C#N)cc2)c(=O)n(-c2ccccc2)n1C	i	nt	i	i	i
O=[N+]([O-])c1ccc(N/N=C/c2sc(N3CCOCC3)nc2-c2ccccc2)c(S(=O)(=O)Nc2ccc(Cl)cc2)c1	?	i	40µM	11µM	?
CCOC(=O)N1CCN(S(=O)(=O)c2ccc(C)cc2)CC1	i	nt	i	i	i
C=CCN1C(C(=O)c2ccccc2)=C(OC(=O)COc2ccccc2)c2ccccc2S1(=O)=O	i	i	?	?	20µM
CCCC(C(=O)NC1=NCCS1)c1ccccc1 (centres undefined)	i	i	i	nt	i
O=S(=O)(Nc1ccc(N2CCOCC2)cc1)c1cc(Cl)ccc1Cl	i	nt	45µM	i	?
Nc1ncnc2c1ncn2[C@@H]1O[C@H](COP(=O)(O)OP(=O)(O)OP(=O)(O)OP(=O)(O)OC[C@@H]2O[C@H](n3cnc4c(N)ncnc43)[C@@H](O)[C@@H]2O)[C@H](O)[C@H]1O	nt	nt	i	nt	nt
COc1cccc(CNC(=O)CSc2cc(C)[nH]c(=O)n2)c1	i	nt	i	i	i
S=c1[nH]nc(-c2ccco2)n1/N=C/c1c(Cl)cccc1Cl	i	nt	0.4µM	i	?
CSc1ccccc1NC(=S)N/N=C/c1cccn1Cc1ccc(F)cc1	i	nt	32µM	28µM	35µM
COc1ccc(CCN2C(=O)CC(NNc3ccc([N+](=O)[O-])cc3)C2=O)cc1OC (centres undefined)	i	i	14µM	i	i
CCn1c(CC(=O)Nc2cccc(OC)c2)nnc1SCC(=O)N1CCN(c2ccccc2)CC1	i	i[11.4 µM]	13µM	i	i
COc1cc(-c2noc(-c3ccc(NCc4ccco4)c([N+](=O)[O-])c3)n2)cc(OC)c1OC	i	nt	i	?	i
O=[N+]([O-])c1cccc(-c2ccc(C(=S)N3CCN(c4ccccc4)CC3)o2)c1	?	i	3.5µM	?	?
SMILES	HP1b binding inh	L3MBTL1 inh	G9a inh	BAZ2B inh	JMJD2A Tudor inh
C1=CC2c3ccccc3NC(c3ccncc3)C2C1 (centres undefined)	?	?	1.58µM	?	44.7µM
COc1ccccc1NC(=O)C(C(C)C)N1C(=O)c2ccccc2C1=O (centres undefined)	i	i	nt	i	i
Nc1c(Cl)ncnc1N/N=C/c1ccncc1	i	i	45µM	i	i
CCn1c(SCC(=O)N(C)c2ccccc2)nc2c([nH]c3ccccc32)c1=O	i	nt	i	i	i
Cc1nnc(NC(=O)CSCc2cc(=O)c3ccc(C)c(C)c3[nH]2)s1	i	nt	i	i	i
CCc1ccc(C2CC(=O)c3c([nH]c(C(=O)OCCOc4ccccc4)c3C)C2)cc1 (centres undefined)	i	nt	i	i	i
Cc1ccc(NC(=O)[C@H](Cc2ccccc2)NC(=O)[C@@H]2Cc3ccccc3CN2)c(C)c1	i	nt	35.5µM	i	i
Cc1ccc(Cn2c(SCC(=O)NCc3ccccc3Cl)nc3ccsc3c2=O)cc1	i	nt	i	i	i
Cc1ccc(-c2nc3ccccc3o2)cc1NC(=O)c1cccc2c(Cl)cccc12	i	nt	i	i	i
NC(=O)CC(NC(=O)c1ccccc1)c1ccc(NC2CCCCCCC2)c([N+](=O)[O-])c1 (centres undefined)	i	i	nt	?	i

Screening results as filed in PubChem BioAssay.
